# Results as given in PubChem BioAssay (EPA / NIEHS).
# Records with an inconclusive call do not appear. Active and inactive are the calls of the source. Rule for the calls: active = hit-call score of the fitted dose curve at least 0.9, where 1 is the maximum; inconclusive = response in the unintended direction; inactive = score below 0.9.
# How the values were obtained:
# [1] = test system: Thyroperoxidase (TPO), gene 445522; assay: CCTE_Simmons_GUA_TPO: CCTE's Guaiacol Assay for Thyroperoxidase (TPO) Inhibition, Simmons Lab (AID 2283750)
# How it was run: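 Porcine thyroid microsomes (25 ug) in 200mM potassium phosphate, preincubated 30 s at 37C with compound (8 concentrations, 5 nM–87.5 uM) and 35mM guaiacol; 1mM H2O2 starts reaction. Absorbance change at 450nm over first 80 s; loss of signal versus DMSO, three replicates.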
# [2] = ArunA_Migration_hNP: ArunA Biomedical's Oris Neuroprogenitor (hNP) Cell Migration Assay (AID 2283754)
# How it was run: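 Readout is calcein-AM fluorescence (ex494/em517) of cells migrating into the detection zone, relative to DMSO. hNP1 cells (H9-derived) grown on Matrigel behind stoppers 16 h, then stoppers pulled and chemical applied 72 h; cytochalasin D as control.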
# [3] = ArunA_NOG_BranchPointsPerNeurite: ArunA Biomedical's Neurite Outgrowth (NOG) Assay for Branch Points Per Neurite (AID 2283759)
# How it was run: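 Automated image analysis traced neurites (processes >10 um) from valid cell bodies after Hoechst and βIII-tubulin staining. hNN cells from H9 embryonic stem cells, 48 h exposure. Fitted bidirectionally against DMSO.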
# [4] = ArunA_NOG_NeuritesPerNeuron: ArunA Biomedical's Neurite Outgrowth (NOG) Assay for Neurites Per Neuron (AID 2283758)
# How it was run: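 Differentiated human H9-derived neurons exposed to chemicals for 48 h from seeding, then stained with Hoechst and βIII-tubulin/DyLight 488. Automated imaging counted neurites (processes >10 um) per valid neuron; loss of signal versus DMSO scored.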
# [5] = ArunA_NOG_NeuriteLength: ArunA Biomedical's Neurite Outgrowth (NOG) Assay for Neurite Length (AID 2283757)
# How it was run: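 Total neurite length per neuron, from traced βIII-tubulin-labelled processes longer than 10 um on viable Hoechst-gated cells, was scored as decrease from DMSO. Cells were hESC (H9)-derived neurons given 48 h chemical exposure immediately after seeding.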
compound,measurement,setting,value
CSC(=O)c1cccc2nnsc12,outcome,[1],inactive
N[C@@H](Cc1cc(I)c(Oc2ccc(O)c(I)c2)c(I)c1)C(=O)O,AC50,[1],13.1 µM (active)
CC(C)CCCCCCc1ccc(O)cc1,AC50,[2],17 µM (active)
same,outcome,[3],inactive
CC(C)(c1ccc(O)cc1)c1ccc(O)cc1,outcome,[2],inactive
same,outcome,[4],inactive
S=C(S)NCCNC(=S)S.[Mn+2].[S-]C([S-])=NCCN=C([S-])[S-].[Zn+2],outcome,[5],inactive
same,outcome,[4],inactive
